The values that follow come from PubChem BioAssay (NCATS).

Experiment [1] deals with Glutathione peroxidase 1 (Homo sapiens) (UniProt P07203). In words: Primary qHTS Assay for Inhibitors of Recombinant Selenoprotein Glutathione Peroxidase 1 (GPX1) (AID 1845191). Note: nearly all actives have a fitted effect of over 65% in size. In outline:
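GR-coupled assay: compounds preincubated 30 min at room temperature with GPX1, then reaction started with CHP; final 10 nM GPX1, 1 mM GSH, 0.5 mM CHP, 0.5 mM NADPH, 100 nM GR, 0.01% BSA, pH 7.5 Tris buffer. NADPH fluorescence (340/450 nm) read at 0 and 15 min.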
In general terms: In qHTS, concentration-response curves come from the screen itself.

For experiment [2], the target named is Luciferin 4-monooxygenase (Photinus pyralis) (UniProt P08659). Kind of experiment: Primary firefly luciferase (FLuc) qHTS assay for identification of artifact compounds. (AID 1845220).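 For activity change, negative = inhibition: series mostly up to about 54 µM; plate controls were DMSO vehicle for no effect and no enzyme for full effect.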 Note: nearly all actives have a fitted effect of over 60% in size. Note: potency is the fitted concentration of half-maximal effect. In outline:
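Enzymatic FLuc inhibition assay: compounds pre-exposed to luciferin/ATP (10 uM each) for 15 min, then purified P. pyralis enzyme at 10 nM added. Read-out: luminescence at 5 min.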

Experiment [3] can be described thus: Primary fluorescence-based thiol-reactive (MSTI) qHTS assay for identification of artifact compounds. (AID 1845221).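 For activity change, negative = thiol reactive: series mostly up to about 54 µM; thiol-reactive compounds lower the probe fluorescence signal.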 Note: nearly all actives have a fitted effect of over 65% in size. Note: potency is the fitted concentration of half-maximal effect. In a few lines:
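Thiol-reactive compounds detected by quenching of 4 uM MSTI fluorescence (525/598 nm) after 1 h room-temperature dark incubation in PBS pH 7.4, 2% DMSO. qHTS titration; percent inhibition Hill-fitted against Acetyl-MSTI/MSTI controls.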

Experiment [4] has as its target Phospholipid hydroperoxide glutathione peroxidase GPX4 (Homo sapiens) (UniProt P36969). Kind of experiment: Primary qHTS Assay for Inhibitors of Recombinant Selenoprotein Glutathione Peroxidase 4 (GPX4) (AID 1845192). Note: series mostly up to about 50 µM; % is set by controls: 0 for no effect and ±100 for the full control effect; nearly all actives have a fitted effect of over 65% in size. In a few lines: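 GR-coupled assay: recombinant GPX4 preincubated 30 min with compound at room temperature; final 200 nM GPX4, 1 mM GSH, 0.5 mM cumene hydroperoxide, 0.5 mM NADPH, 100 nM GR, 0.01% BSA, pH 7.5 Tris. NADPH fluorescence (340/450 nm) read at 0 and 15 min.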

A number with no mark means an inactive call. Records with an inconclusive call do not appear. Calls of active or inactive are those of the source. Calls come from the whole dose curve; as a rule, active = well fitted curve in the direction sought with a large enough effect; inconclusive = small, poorly fitted or top-dose-only effect, or another doubt; inactive = no such curve, though single readings can be large; an effect the other way counts as inactive or inconclusive.

Glutathione peroxidase 1 (Homo sapiens), sequence (P07203 whole entry, looked up): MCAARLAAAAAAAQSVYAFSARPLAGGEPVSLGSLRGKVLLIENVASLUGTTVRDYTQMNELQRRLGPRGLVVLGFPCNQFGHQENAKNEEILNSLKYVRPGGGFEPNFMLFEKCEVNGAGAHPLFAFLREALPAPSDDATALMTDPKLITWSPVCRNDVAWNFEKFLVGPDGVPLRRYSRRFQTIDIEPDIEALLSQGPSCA
Phospholipid hydroperoxide glutathione peroxidase GPX4 (Homo sapiens), sequence (P36969 whole entry, looked up): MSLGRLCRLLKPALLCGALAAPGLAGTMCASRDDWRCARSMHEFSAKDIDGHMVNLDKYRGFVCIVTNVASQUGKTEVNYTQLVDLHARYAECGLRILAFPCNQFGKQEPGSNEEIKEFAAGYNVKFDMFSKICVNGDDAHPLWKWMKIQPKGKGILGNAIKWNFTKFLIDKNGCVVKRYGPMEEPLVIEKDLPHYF

On to `O=C(c1c2ccccc2cc2ccccc12)N1CCC(N2CCC[C@@H](C(=O)N3CCOCC3)C2)CC1`, for which the Potency result in experiment [1], in experiment [2] and in experiment [3] was “inactive” in each case.

Take `COC(=O)Cn1nc(-c2cccc(OC)c2)c2ccccc21`: the Potency result in experiment [1], in experiment [2] and in experiment [3] was “inactive” throughout.

As to `COc1ccccc1CN[C@H]1CCCN[C@H]1c1ccccc1`, the Potency entry in experiment [1], in experiment [2] and in experiment [3] was “inactive” in each case.

Regarding `COc1ccc(/C=C/C(=O)O[C@@H]2[C@@H](OC(C)=O)[C@@H](OC(C)=O)[C@H](O[C@H]3[C@@H]4C=CO[C@@H](O[C@@H]5O[C@H](CO)[C@@H](O)[C@H](O)[C@H]5O)[C@@H]4[C@@]4(CO)O[C@@H]34)O[C@H]2C)cc1`, the Potency entry in experiment [1], in experiment [2] and in experiment [3] was “inactive” in each case.

As to `O=C1NC(=O)/C(=C/c2cccc(C(F)(F)F)c2)S1`, the Potency result in experiment [1] and in experiment [2] was “inactive” throughout. Besides, the Potency in experiment [3] is 1.06 µM (active).

For the molecule `C/C=C(\C)C(=O)OC1C2(O)CC3=C4CC(=O)OC(c5ccoc5)C4(C)CCC3C(C)(C2=O)C(C(OC(C)=O)C(=O)OC)C1(C)C` (stereo not given), the Potency result in experiment [1], in experiment [2] and in experiment [3] was “inactive” each time.

With `COC(=O)C(CC1(O)c2ccccc2N2C(=O)C(C)(C)N(O)C21)n1cnc2ccccc2c1=O` (stereo not given), the Potency result in experiment [1], in experiment [2] and in experiment [3] was “inactive” each time.

For `C[C@H]1CC[C@@]2(OC1)O[C@H]1CC3C4CC[C@H]5C[C@@H](O)CC[C@]5(C)C4CC(=O)[C@]3(C)[C@H]1[C@@H]2C` (stereo not given in full), the Potency result in experiment [1], in experiment [2] and in experiment [3] was “inactive” throughout.

As to `COc1cc(C2Oc3c(OC)cc(/C=C/C(=O)OC4CC(O)(C(=O)O)CC(O)C4O)cc3C2CO)ccc1O` (stereo not given), the Potency entry in experiment [1], in experiment [2] and in experiment [3] was “inactive” throughout.

Consider `COc1ccc(C2(O)c3ccccc3NC(=O)C2OC)cc1` (stereo not given), for which the Potency result in experiment [1], in experiment [2] and in experiment [3] was “inactive” throughout.

Regarding `O=C(NCCN1CCCC1)c1cc(-c2ccc(CN3CCOCC3)cc2)nc2ccc(F)cc12`, the Potency result in experiment [1], in experiment [2] and in experiment [3] was “inactive” throughout.

Take `CC1(C)CC[C@]2(C(=O)O[C@@H]3O[C@H](CO)[C@@H](O)[C@H](O)[C@H]3O)CC[C@]3(C)C(=CCC4[C@@]5(C)C[C@H](O)[C@H](O[C@@H]6O[C@H](C(=O)O)[C@@H](O)[C@H](O)[C@H]6O)[C@@](C)(CO)C5CC[C@]43C)C2C1` (stereo not given in full): the Potency result in experiment [1] was “inactive”. Moreover, the outcome in experiment [2] was “inactive [at 11.6 µM]”. For the same molecule, the activity change, negative = thiol reactive in experiment [3] is 8.46% [at 11.5 µM].

With `COC(=O)C1(C)CCCC2(C)c3ccc(C(C)C)cc3C(O)C(O)C12` (stereo not given), the Potency entry in experiment [1], in experiment [2] and in experiment [3] was “inactive” in each case.

For `CSCC1OC(n2cnc3c(N)ncnc32)C(O)C1O` (stereo not given), the Potency entry in experiment [1], in experiment [2] and in experiment [3] was “inactive” throughout.

As for `COc1c2ccoc2nc2c(OC)c(O[C@@H]3O[C@@H](C)[C@H](O)[C@@H](O[C@@H]4O[C@H](CO)[C@@H](O)[C@H](O)[C@H]4O)[C@H]3OC(C)=O)ccc12`, the Potency result in experiment [1], in experiment [2] and in experiment [3] was “inactive” in each case.

Consider `C[C@@H]1O[C@@H](O[C@H]2[C@H](O[C@H]3[C@H](O[C@H]4CC[C@@]5(C)C(CC[C@]6(C)C5CC=C5[C@@H]7CC(C)(C)C[C@@H](O)[C@]7(C)CC[C@]56C)[C@@]4(C)CO)O[C@H](C(=O)O)[C@@H](O)[C@@H]3O)O[C@H](C(=O)O)[C@H](O)[C@@H]2O)[C@H](O)[C@H](O)[C@H]1O` (stereo not given in full), for which the Potency entry in experiment [1] is “inactive”. For the same molecule, the activity change, negative = inhibition in experiment [2] is 0.9% [at 11.6 µM]. Also, in experiment [3], the activity change, negative = thiol reactive is 68.8% [at 11.5 µM].

For `CC(C)(Oc1ccc(-c2nc3cc(Cl)ccc3s2)cc1)C(=O)O`, the Potency entry in experiment [1] and in experiment [3] was “inactive” in each case. Also, in experiment [2], the Potency is 2.39 µM (active).

Take `COc1cc(/C=C/C(=O)O[C@H]2C[C@@H]3C(C(=O)O)=CO[C@@H](O[C@@H]4O[C@H](CO)[C@@H](O)[C@H](O)[C@H]4O)[C@@H]3[C@H]2C)ccc1O`: the Potency entry in experiment [1] and in experiment [2] was “inactive” each time.

In the case of `CCC(C)/C=C(C)/C=C/C1=CC2=CC(=O)C(C)(O)C(OC(C)=O)C2CO1` (stereo not given), the Potency result in experiment [1] and in experiment [2] was “inactive” each time.

As for `CC(=O)OCC1OC(O[C@H]2CC[C@@]3(C)C(CC[C@]4(C)C3CC=C3[C@@H]5CC(C)(C)CC[C@]5(C(=O)O)CC[C@]34C)[C@]2(C)CO)C(O)C(O)C1OC1OC(C)C(O)C(OC2OCC(O)C(O)C2O)C1O` (stereo not given in full), the Potency entry in experiment [1] is “inactive”. The outcome in experiment [2] is “inactive [at 11.6 µM]”. In addition, the activity change, negative = thiol reactive in experiment [3] is 307% [at 11.5 µM].

For the molecule `CC1=C2CC(O)(C(C)(C)O)C(O[C@@H]3O[C@H](CO)[C@@H](O)[C@H](O)[C@H]3O)CC(C)C2CC1=O` (stereo not given in full), the Potency entry in experiment [1] and in experiment [2] was “inactive” in each case. For the same molecule, in experiment [3], the Potency was 3.67 µM (active).

Regarding `CCOC(=O)CSc1nc2c(sc3ccccc32)c(=O)n1CCCN1CCCC1`, the Potency entry in experiment [1], in experiment [2] and in experiment [3] was “inactive” each time.

In the case of `CC(=O)NC(Cc1c[nH]c2ccccc(=O)c12)C(=O)O` (stereo not given), the Potency result in experiment [1] and in experiment [2] was “inactive” throughout. Further, the Potency in experiment [3] is 5.32 µM (active).

As to `CC(C)C[C@H](NC(=O)[C@@H]1O[C@H]1C(=O)O)C(=O)NCCCCN=C(N)N`, the Potency entry in experiment [4], in experiment [2] and in experiment [3] was “inactive” throughout.
